Among all 48,000 compounds or so, about 13,000 (27%) showed an effect of 50% or more. The list shows a part of the results.
Test system: Wolbachia pipientis
Assay: Anti-Wolbachia Cell-Based Screen
Assay type: functional
Parameters: scale not given: in the data most compounds retested in dose-response had high values
Settings: 5 µM

Row | Compound | Percent Effect [%]
1 | O=C(NCC1CCOC1)c1csc(-c2ccc(Cl)cc2)n1 (centres undefined) | 107.7
2 | Cc1nc(-c2ccc(S(=O)(=O)N3CCSCC3)cc2)co1 | -2.351
3 | Cc1cc(C)c2cc(CNCc3ccccc3)c3nn(C)c(=O)n3c2c1 | -7.626
4 | CN(C)C(=O)[C@@H]1CC[C@@H]2[C@@H](CCN2Cc2nccs2)O1.O=C(O)C(F)(F)F | 98.79
5 | Cc1cc(C(F)(F)F)nc(CCNC(C)Cn2cncn2)n1 (centres undefined) | 108.9
6 | CCOCCn1nc(C)cc1C(=O)N1CCN(C(C)C)C(CC)C1 (centres undefined) | 12.32
7 | CCNC(=O)Nc1cccc(F)c1C(=O)NC1CCCC1 | 2.869
8 | Cc1nnc(NCc2ccc(Cl)cc2)o1 | -6.045
9 | Cc1cc(CN2CCN(C(=O)C(C)C)[C@@H]3CS(=O)(=O)C[C@@H]32)ccc1F | -3.716
10 | Cn1cc(CN2CCS(=O)(=O)C(C)(C)C2)cn1 | 112.3
11 | Cc1noc([C@@H]2CCCN2C(=O)C2CCN(CC(N)=O)CC2)n1 | 1.357
12 | Cc1nc2ncccn2c1C(=O)N1CCc2[nH]cnc2C1 | 16.62
13 | CCN1Cc2c(C(=O)NC(C)C(C)C)ncn2-c2ccccc2S1(=O)=O (centres undefined) | 6.168
14 | CCCc1noc(CN2CCCC2c2c(C)nn(C)c2OC)n1 (centres undefined) | -3.307
15 | COC(=O)[C@@H]1Cc2ncn(C)c2CN1S(=O)(=O)c1ccc(Cl)cc1 | -5.674
16 | COc1cccc(CN2CC3(CCNCC3)CCC2=O)c1OC | -5.805
17 | CCCC(=O)N1CCC2(CC1)CN(Cc1cccc(C)n1)C(=O)CO2 | 88.89
18 | O=C(COCc1ccccc1)N1CCN(Cc2ccccc2F)C(=O)C1 | -37.48
19 | CN1CCC(c2nnc(CN3CCCC3)n2C2CC2)CC1 | 3.888
20 | CC(C)CC(=O)N1CCCC1c1nccnc1Nc1ncccn1 (centres undefined) | 105.7
21 | COCC1c2nnn(CC3CC3)c2CCN1C(=O)c1cnccn1 (centres undefined) | -15.7
22 | O=c1n(CC2CCCCO2)nc(CC2CCNCC2)n1-c1ccccc1 (centres undefined) | 26.34
23 | O=C(O)C(F)(F)F.O=S(=O)(c1cccs1)N1CCCn2cnc(CO)c2C1 | -6.746
24 | CC(=O)N1CC(c2ncn(C(C)C)n2)c2cc(C(=O)NC3CC3)ccc21 (centres undefined) | -21.86
25 | CNC(=O)[C@H]1C[C@@H]2CN(S(=O)(=O)c3ccc(OC)cc3)C[C@@H]2N1C.O=C(O)C(F)(F)F | -8.898
26 | CC(C)Nc1ncc(-c2csc(NC(=O)C[C@H]3COCCN3)n2)cn1 | 64.22
27 | COc1ccc(CNCC2CCN(CCO)CC2)cc1F | -13.55
28 | CN(C)c1ccc(C(=O)N2CCCc3cc(OC(F)(F)F)ccc32)cn1 | 0.3128
29 | O=C(NCCc1ccccn1)C1=NN(c2ccccc2)C(=O)CN1 | 14.32

From ChEMBL document CHEMBL3988442, “University of Dundee, Small-Polar-MMV Screening Library” (2021)
